# Test results as given in PubChem BioAssay AID504339 (National Center for Advancing Translational Sciences (NCATS), 2011).
# Out of some 390,000 compounds screened, about 17,000 (4.4%) were called active. Roughly 8% stayed inconclusive and do not appear here. The sample holds actives, similar compounds and a random draw of the others, so the mix is not that of the screen. Unmarked numbers belong to inactive results. Calls come from the whole dose curve; as a rule, active = well fitted inhibition curve with a large enough effect; inconclusive = small, poorly fitted or top-dose-only effect; inactive = no such curve, though single readings can be large or run the other way.
# Target: Lysine-specific demethylase 4A (Homo sapiens) (UniProt O75164)
# Assay: qHTS Assay for Inhibitors of JMJD2A-Tudor Domain; note: nearly all actives have a fitted effect of over 50% in size
# Conditions: AlphaScreen JMJD2A-Tudor / H3K4me3 peptide binding; series mostly up to 114 µM; activity change, negative = inhibition: at the top concentration
# % is set by controls: 0 for no effect and ±100 for the full control effect; potency is the fitted concentration of half-maximal effect.
# Sequence of Lysine-specific demethylase 4A (Homo sapiens) (O75164 whole entry, looked up, the tested form may be a part): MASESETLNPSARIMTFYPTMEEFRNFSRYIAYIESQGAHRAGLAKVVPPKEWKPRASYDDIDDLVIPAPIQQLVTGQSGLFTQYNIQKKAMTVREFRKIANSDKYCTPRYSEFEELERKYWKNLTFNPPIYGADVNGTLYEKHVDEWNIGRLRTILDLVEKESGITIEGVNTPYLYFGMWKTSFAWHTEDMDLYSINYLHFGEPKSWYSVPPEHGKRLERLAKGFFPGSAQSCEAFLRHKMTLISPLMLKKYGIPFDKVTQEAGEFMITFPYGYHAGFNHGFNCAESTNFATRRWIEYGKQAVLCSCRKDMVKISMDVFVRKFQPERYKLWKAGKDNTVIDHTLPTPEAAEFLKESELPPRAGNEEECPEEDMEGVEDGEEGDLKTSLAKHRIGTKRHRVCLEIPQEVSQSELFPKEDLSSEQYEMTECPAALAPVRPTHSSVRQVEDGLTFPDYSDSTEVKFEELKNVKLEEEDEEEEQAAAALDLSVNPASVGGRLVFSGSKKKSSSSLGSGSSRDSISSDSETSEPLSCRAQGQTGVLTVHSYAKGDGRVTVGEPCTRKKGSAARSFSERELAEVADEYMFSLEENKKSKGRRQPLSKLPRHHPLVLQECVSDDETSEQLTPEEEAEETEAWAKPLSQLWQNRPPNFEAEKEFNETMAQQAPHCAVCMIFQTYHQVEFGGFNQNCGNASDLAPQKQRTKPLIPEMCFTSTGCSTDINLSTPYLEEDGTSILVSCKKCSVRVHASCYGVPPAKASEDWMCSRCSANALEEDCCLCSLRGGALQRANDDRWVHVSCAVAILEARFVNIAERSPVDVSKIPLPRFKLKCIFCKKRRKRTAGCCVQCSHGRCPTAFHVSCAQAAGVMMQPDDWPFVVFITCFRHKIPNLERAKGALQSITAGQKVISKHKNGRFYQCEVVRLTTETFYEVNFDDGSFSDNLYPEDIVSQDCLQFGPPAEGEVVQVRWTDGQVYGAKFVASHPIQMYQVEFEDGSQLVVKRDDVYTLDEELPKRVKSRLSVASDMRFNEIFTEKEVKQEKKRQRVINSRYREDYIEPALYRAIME
Structure (SMILES),"activity change, negative = inhibition [%]",Potency
Cc1cc2c(cc1C)C(c1cccc(OC(C)C)c1)CC(=O)N2 (stereo not given),-5.14,
COc1ccc(-n2c(C)cc(C(=O)CSc3nnc(-c4cccs4)o3)c2C)cc1,,56.2 µM (active)
Cc1ccc(CN2COc3cc(C)c4c(oc(=O)c5ccccc54)c3C2)cc1,-22.6,
CCn1cc(NC(=O)Nc2ccc(OC)c(OC)c2)c(C(N)=O)n1,-5.88,
CCOc1cccc2cc(-c3cn4c(n3)sc3cc(C)ccc34)c(=O)oc12,-17.3,
N#Cc1cc([N+](=O)[O-])ccc1Oc1cccc(/C=N/NC(=O)c2ccc(Cl)cc2)c1,3.79,
Cc1ccc(NC2=C(c3ccc(C(F)(F)F)cc3)C(=O)c3ccccc32)cc1F,-21.9,
Cc1ccc(NC(=O)NNC(=O)c2sccc2-n2cccc2)cc1,-27,
COc1cccc(CNC(=O)C2CCN(S(=O)(=O)c3ccc4c(ccn4C)c3)CC2)c1,-20.1,
CCNC(=S)N1CCN(c2ncccn2)CC1,-18.4,
COc1ccc(C2Nc3ccccc3C(=O)N2c2ccc(F)cc2)cc1Cn1nnc2ccccc21 (stereo not given),5.24,
CCOc1ccc(NC(=O)c2c(NCc3cccc(OC)c3OC)sc3c2CCC3)cc1,-25.3,
CCN1/C(=C/C(=S)Nc2ccccc2)Sc2ccccc21,,50.1 µM (active)
CC(C)=CCc1ccc(O)c(=O)cc1C(C)C,,56.2 µM (active)
O=C(CSc1nc2c(c(=O)[nH]1)CN(Cc1ccc(F)cc1)CC2)Nc1ccccc1Cl,-12.3,
O=C(CN1CCN(c2ccc(F)cc2)CC1)Nc1cccc(C(F)(F)F)c1,-25.8,
Nc1ccc2c(c1)C(=Cc1cccnc1)c1ccccc1-2,,35.5 µM (active)
CCc1c(C)nc(N2CCN(Cc3ccccc3)CC2)[nH]c1=O,-6.58,
CC(C)c1ccc(Cn2c(COc3ccccc3)nc3ccccc32)cc1,38.1,
CN(C)S(=O)(=O)N1CCN(c2ccc([N+](=O)[O-])cc2)CC1,-14.7,
COc1cccc(CNC(=O)Cn2ncn3c(cc4ccccc43)c2=O)c1,-13.5,
Cc1cc(C)n(CC(O)CN(c2ccccc2)S(=O)(=O)c2ccc3ccccc3c2)n1 (stereo not given),-14.1,

Structure (SMILES),"activity change, negative = inhibition [%]",Potency
CC(=O)NC1CCN(CC(=O)Nc2nccs2)CC1,,31.6 µM (active)
COc1ccc2c(c1OC)C(=O)N(c1ncn[nH]1)C2,,39.8 µM (active)
CCCNC(=O)C1CCN(c2nc3ccc(C)cc3[nH]2)CC1,-13,
Cc1ccccc1-c1nc2scc(CCNC(=O)C(=O)Nc3ccc(F)cc3F)n2n1,6.39,
N#Cc1nc(NCc2ccc(Cl)c(Cl)c2)c2ncn(CCCO)c2n1,-21.3,
COc1ccc(N2C(=O)CC(Sc3n[nH]c(-c4ccc(C)cc4)n3)C2=O)cc1 (stereo not given),,2 µM (active)
O=c1cc(COc2cccc(C(F)(F)F)c2)nc2sc3c(n12)CCCC3,-17.9,
COc1ccc(CNc2nc(-c3ccc(Cl)cc3)cc(C(F)(F)F)n2)cc1,100,
Cc1ccc(Cn2ncc3c4sc(C)cc4n(C)c3c2=O)c(C)c1,-15.8,
COc1cc(C(=O)NCCS(=O)(=O)N2CCN(c3ccccc3)CC2)cc(OC)c1OC,-0.639,
Nc1scc[n+]1Cc1cccc2cccnc12,-15,
O=C(CN1CCN(Cc2ccccc2)CC1)Nc1ccc(F)c(F)c1,,6.31 µM (active)
CCCNC(=O)CCC(=O)N1Cc2ccccc2Oc2ncccc21,-21,
Cc1ccc(S(=O)(=O)N2CCN(C)CC2)cc1,-7.48,
CCC(CC)C(=O)N1CCN(c2cccc(C)c2C)CC1,8.94,
COc1ccc(-c2cccc(NS(=O)(=O)c3cc(C)c(OC)c(C)c3C)c2)nn1,-23.6,
Cc1cccc2nc(-c3ccc(Cl)s3)c(Nc3ccc4c(c3)OCCO4)n12,,31.6 µM (active)
O=C1CCc2cc(S(=O)(=O)Nc3cccc(Oc4ccccc4)c3)ccc2N1,-30.5,
CCc1ccc(S(=O)(=O)c2nnn3c2nc(NCc2ccccc2OC)c2cc(Cl)ccc23)cc1,2.18,
CCOC(=O)C1(C)NC(c2ccco2)C2C(=O)N(c3ccccc3)C(=O)C21 (stereo not given),-18.4,
CCc1ccccc1NC(=O)c1ccc2nc(CCc3ccccc3)oc2c1,-6.71,
Fc1ccc(-c2nn(-c3ccccc3Cl)c3c2cnc2ccccc23)cc1,-10.6,

Structure (SMILES),"activity change, negative = inhibition [%]",Potency
CCc1cc2c(cc3c(=O)n(CC(=O)N4CCN(c5cc(Cl)ccc5C)CC4)nc(CC)n32)s1,-21.8,
COC(=O)CCNC(=O)c1ccc2[nH]c(C)c(C)c2c1,-9.59,
CCc1ccc(CNC(=O)C2CCN(c3nn4cc(-c5ccc(F)cc5)nc4s3)CC2)cc1,1.65,
COc1ccccc1C1/C(=C(/O)c2ccc(C)cc2)C(=O)C(=O)N1Cc1ccco1 (stereo not given),-7.61,
Cc1cc(C)cc(Nc2ncnc3onc(-c4ccc(F)cc4)c23)c1,19.4,
COc1c(O)ccc2c1CN1CCc3cc4c(cc3C1C2)OCO4 (stereo not given),,44.7 µM (active)
Cc1ccc(S(=O)(=O)N2CC(=O)Nc3ccccc32)cc1C,-9.3,
Cc1ccccc1NC(=O)c1c(NC(=O)c2ccccc2F)sc2c1CCC(C)C2 (stereo not given),7.27,
CCc1ccccc1N1C(=O)C2C3CC(=O)C(c4ccccc43)C2C1=O (stereo not given),-9.28,
O=C(Nc1ccc(S(=O)(=O)Nc2ccccn2)cc1)c1ccccc1,4.86,
Cc1ccc(CSCC2Nc3ccc(C(=O)N4CCN(c5ccc(F)cc5)CC4)cc3NC2=O)cc1 (stereo not given),,22.4 µM (active)
Cn1c(=O)n(Cc2c(F)cccc2Cl)c(=O)c2c1nc1n2CCN1c1ccc(F)cc1,-7.24,
CCCCCCn1nnc2sc(-c3ccccc3)cc2c1=O,-6.6,
COc1ccc(N2CCN(c3ccc([N+](=O)[O-])cc3Cl)CC2)cc1,-10.3,
Cc1ccc(Cl)cc1NC(=O)CSc1nccn1C,-11.9,
COC(CCN(C)C)(c1ccccc1)c1ccccc1,-9.55,
COc1ccc(C/C(N)=N/OC(=O)c2ccco2)cc1OC,,44.7 µM (active)
CCOc1ccc(N(CC)C(=O)C2CCN(S(=O)(=O)c3cccc4nonc34)CC2)cc1,-12.3,
CCCCOC(=O)/C(C#N)=C/c1ccc(-c2cccc(C(F)(F)F)c2)o1,-25.2,
CCCN(CCC)CCCNC(=O)Cn1ncc2c3ccccc3n(Cc3ccccc3)c2c1=O,-10.4,
O=C(O)C1CCN1C1CCCCC1 (stereo not given),,31.6 µM (active)
